Experimental data: PubChem BioAssay AID2401 (Southern Research Specialized Biocontainment Screening …, 2010)
Screen size: about 2,200 compounds; about 530 (24%) were called active.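 The calls were made as follows: active = inhibition above a set limit at one or more concentrations of the dose series; inactive = inhibition under that limit at every dose.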 The list is a sample of the results. Entries that show only a call come without a potency. Potency and affinity values are given separately.

test: S. Typhimurium nonspecific reporter signal inhibition – Salmonella Typhimurium, GFP fluorescence, counter-screen for PhoP regulon inhibitor project, dose response (AID 2401); details: 4 h; series mostly up to 150 µM;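 also: S. typhimurium with Mg-insensitive nmpC-GFP reporter grown at 10 µM Mg2+; drop in reporter fluorescence reflects general culture growth inhibition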

| Compound | outcome |
| --- | --- |
| Cc1ccc(C)n1-c1cccc(N)c1 | inactive |
| O=C1CC(c2ccccc2)n2ncnc2N1 (stereo unspecified) | inactive |
| COC(OC)c1nc(SCC(=O)Nc2cccc(Cl)c2)ncc1C(=O)O | inactive |
| COc1ccc(Cl)cc1-c1nc(SCC(N)=O)n[nH]1 | inactive |
| COc1ccc([N+](=O)[O-])cc1NC(=O)C(C)OC(=O)c1ccccc1C(=O)c1ccc(Cl)cc1 (stereo unspecified) | inactive |
| CC(O)c1ccc(OCCN(C)c2ccccn2)cc1 (stereo unspecified) | inactive |
| COC(=O)c1ccc(COC(=O)c2ccccn2)cc1 | inactive |
| CC(C)Cc1oc(C(=O)O)cc1CN | inactive |
| c1ccc2oc(SCc3cn4ccccc4n3)nc2c1 | inactive |
| Cc1cc(C)n(-c2ccc(C(=O)Nc3nc4ccccc4s3)cc2)n1 | inactive |
| C(=N\c1nc2ccccc2n1CCN1CCCCC1)/c1cccs1 | inactive |
| CC(=O)c1cccc(NC(=O)Nc2cccs2)c1 | inactive |
| CC(C)(C)c1ccc(-c2n[nH]c(=S)n2/N=C/c2ccncc2)cc1 | inactive |
| COc1cccc(NC(=S)N/N=C2\CC(C)(C)Oc3ccc(O)cc32)c1 | inactive |
| N#CC(C#N)=c1ccc2c(c1)NC1(CCCCC1)N=2 | inactive |
| O=S1(=O)C=CC(Nc2ccccc2)C1 (stereo unspecified) | inactive |
| Brc1ccc(-c2cnc3n2CCCC3)cc1 | inactive |
| O=C(Nc1nccs1)c1cc(-c2ccco2)nc2ccccc12 | inactive |
| COc1ccccc1-c1cc(C(=O)Nc2cc(C)nn2-c2ccccc2)no1 | inactive |
| CCCOC(=O)C(C)n1cnc2sc(C)c(C)c2c1=O (stereo unspecified) | inactive |
| COc1cc(C)nc(Nc2nc(C)c(C(C)=O)s2)n1 | inactive |
| O=C(CSc1nnc(-c2cccs2)n1-c1ccccc1)NCc1ccc2c(c1)OCO2 | inactive |
| O=C(CCN1C(=O)c2ccccc2C1=O)Nc1ccc(-c2cn3ccsc3n2)cc1 | inactive |
| Cc1cccc(C)c1NC(=O)CSc1nnc(NC(=O)CN2CCOCC2)s1 | inactive |

| Compound | outcome |
| --- | --- |
| C(=N\N1CCN(C2c3ccccc3-c3ccccc32)CC1)/c1cccs1 | inactive |
| Nc1nnc(CC(=O)N/N=C\c2cc([N+](=O)[O-])ccc2O)s1 | inactive |
| C/C(=N\NC(=O)C1CC1c1ccccc1)c1cccc([N+](=O)[O-])c1 (stereo unspecified) | inactive |
| O=C(N/N=C/c1ccc(Cl)cc1Cl)c1cccc(F)c1 | inactive |
| COc1cc([N+](=O)[O-])ccc1NC(=O)CN(C)C | inactive |
| Cc1cc(/C=N/NC(=O)c2cccc([N+](=O)[O-])c2)c(C)n1-c1ccc(Cl)cc1Cl | inactive |
| Cc1ccc(N=Nc2ccc(O)c(/C=N\NC(=O)c3ccc(N)cc3)c2)cc1C | inactive |
| O=C(N/N=C/C1C(c2ccccc2)C1(Cl)Cl)c1cccc(Cl)c1 (stereo unspecified) | inactive |
| COc1cccc(NC(=O)NCCCN2CCN(c3ccc(F)cc3)CC2)c1 | inactive |
| COc1cc(C2C(C(=O)c3ccc(C)o3)=C(O)C(=O)N2CCc2ccccc2)ccc1O (stereo unspecified) | inactive |
| CC(C)NC(=O)CSc1nc(N)c(NC(=O)c2ccccc2F)c(=O)[nH]1 | inactive |
| Cc1ccc(Cl)cc1-c1ccc(/C=N/n2cnnc2)o1 | inactive |
| Cc1cccc(C)c1NC(=O)CCCSc1nnc(-c2ccc(Cl)cc2)n1-c1ccccc1 | inactive |
| CCCCn1c(-c2ccccc2)nc2c(=O)n(C)c(=O)[nH]c21 | inactive |
| Cc1noc(C)c1CSc1nc2ccccc2nc1NS(=O)(=O)c1ccc(Cl)cc1 | inactive |
| C/C(=C\C(=O)c1cccnc1)Nc1ccc(O)cc1 | inactive |
| CC(=O)Nc1ccc(OC(=O)c2cccnc2)cc1 | inactive |
| N/C(=N\OC(=O)COc1ccc(Cl)cc1)c1cccnc1 | inactive |
| N/C(=N\OC(=O)Cc1ccc(Cl)cc1)c1cccnc1 | inactive |
| Cc1ccc2occ(/C=N/O)c(=O)c2c1 | inactive |
| O=C1NN(c2ccccc2)C(=O)/C1=C\c1coc2ccc(O)cc2c1=O | inactive |
| CCCCn1c(SCC(=O)Nc2nnc(CC)s2)nc2c1c(=O)n(C)c(=O)n2C | inactive |
| Cc1ccc(OCC(=O)N2CCN(S(=O)(=O)c3ccccc3)CC2)c([N+](=O)[O-])n1 | inactive |
| O=C(CSc1nnc(-c2ccc(Br)cc2)o1)Nc1cccc2ccccc12 | inactive |

| Compound | outcome |
| --- | --- |
| COc1ccc(CCN2CC3=C(C2=O)C(c2ccccc2)NC(=O)N3C)cc1OC (stereo unspecified) | inactive |
| COc1ccc(C2=Nc3nc(-c4ccccc4)cn3C(c3ccc(OC)cc3)C2)cc1 (stereo unspecified) | inactive |
| CC(C)CC(=O)N/C(N)=N/c1nc2ccccc2s1 | inactive |
| O=C1NC(=Nc2ccccc2)/C(=C/c2ccco2)S1 | inactive |
| O=C(CNC(=O)OCc1ccccc1)NCC(=O)N1CCCC1C(=O)OCc1ccccc1 (stereo unspecified) | inactive |
| CC(NC(=O)CSc1nc2c(cc1C#N)CN(C)CC2)c1ccccc1 (stereo unspecified) | inactive |
| CCCn1c(N)c(C(=O)COC(=O)c2c(C)noc2C)c(=O)n(C)c1=O | inactive |
| CC(CO)(CO)NCc1ccc(-c2ccccc2)cc1 | inactive |
| COc1ccc2c(c1)C1C=CCC1C(c1cc3c(cc1Br)OCO3)N2 (stereo unspecified) | inactive |
| O=C1CCCc2c1cc(C(=O)NCc1ccco1)c(=O)n2-c1ccc(Cl)cc1 | inactive |
| CCOc1ccccc1Nc1nc2ccccc2n2cnnc12 | inactive |
| O=C(CCN1CCCCC1)NCC1OCCc2ccccc21 (stereo unspecified) | inactive |
| O=C(CCN1CCc2ccccc2C(c2ccccc2)C1)c1ccc2c(c1)OCCO2 (stereo unspecified) | inactive |
| c1ccc(Cn2nnc3c(NCc4ccc5c(c4)OCO5)nc(C4CC4)nc32)cc1 | inactive |
| FC(F)Oc1ccc(NC(=S)NCc2nc3ccccc3[nH]2)cc1 | inactive |
| O=C1C2CCCN2c2ccc(S(=O)(=O)N3CCOCC3)cc2N1Cc1ccccc1F (stereo unspecified) | inactive |
| CCOc1cc(S(=O)(=O)N2CCN(CC)CC2)ccc1Cl | inactive |
| c1ccc(-n2cnc3cc(NCc4ccncc4)ccc32)cc1 | inactive |
| CCCCn1c(/N=C/c2ccccc2NS(=O)(=O)c2ccc(C)cc2)nc2ccccc21 | inactive |
| CCN(CC)C(=O)CP(=O)(c1ccccc1)c1ccccc1 | inactive |
| O=c1[nH]c(CSc2nnc(NCCCN3CCOCC3)s2)nc2cc(Cl)ccc12 | inactive |
| O=C(CSCc1cccc(CSCC(=O)Nc2ccc3ccccc3c2)n1)Nc1ccc2ccccc2c1 | inactive |
| CCN(CC)S(=O)(=O)c1ccc2c(c1)nc(SCC(=O)N1CCOCC1)n2-c1ccccc1OC | inactive |
